Assay results reported in PubChem BioAssay AID1159580 (chemical genetic matrix, 2015).
Several values for one entry are separate records, joined by “and”; a condition that tells them apart may be missing. Identical values can stand only once. In all, about 5,500 compounds went through this assay and about 2,000 (36%) were called active. Another 18% or so got no clear call; they are omitted. Cut-off read from the data, not from the text of the source: active = normalized growth mostly below about 0.91 (no sharp cut-off); inconclusive = no clear call, values can overlap the other calls; inactive = mostly above about 0.92. Some of the results follow.

Assay: chemical genetic growth profiling, strain panel (AID 1159580);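 note: tested at 20 µM; growth read once vehicle control cultures reached saturation at 30 °C; 1 = growth at the plate median or of vehicle wells; lower values mean less growth of the strain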
Details: S. cerevisiae deletion strains, growth OD

Measured: normalized growth

COc1cc([C@@H]2c3cc4c(cc3[C@H](O)[C@H]3COC(=O)[C@@H]23)OCO4)cc(OC)c1OC
inactive: locus YAL021C, strain ccr4, hits give low values 1 | locus YAL026C, strain drs2, hits give low values 1.03 | locus YAL030W, strain snc1, hits give low values 1.02 | locus YBL061C, strain skt5, hits give low values 1 | locus YBR009C, strain hhf1, hits give low values 1 | locus YBR021W, strain FUR4, hits give low values 1.04 | locus YBR023C, strain chs3, hits give low values 1.02 | locus YBR171W, strain sec66, hits give low values 1.02 | locus YBR229C, strain ROT2, hits give low values 1 | locus YBR231C, strain swc5, hits give low values 1.02 | locus YBR279W, strain paf1, hits give low values 1.02 | locus YCL011C, strain gbp2, hits give low values 1.02 | locus YCL016C, strain dcc1, hits give low values 1.01 | locus YCL029C, strain bik1, hits give low values 0.983 | locus YCL069W, strain vba3, hits give low values 1.02 | locus YCR088W, strain abp1, hits give low values 1.02 | locus YDL005C, strain med2, hits give low values 1.02 | locus YDL035C, strain GPR1, hits give low values 0.991 | locus YDL040C, strain nat1, hits give low values 1.02 | locus YDL074C, strain BRE1, hits give low values 0.949 | locus YDL101C, strain DUN1, hits give low values 1.01 | locus YDL134C, strain PPH21, hits give low values 1.03 | locus YDL185W, strain tfp1, hits give low values 0.945 | locus YDL192W, strain arf1, hits give low values 1.01 | locus YDR001C, strain nth1, hits give low values 1.02 | locus YDR069C, strain doa4, hits give low values 1.03 | locus YDR101C, strain arx1, hits give low values 0.98 | locus YDR137W, strain rgp1, hits give low values 1.05 | locus YDR159W, strain sac3, hits give low values 1.03 | locus YDR162C, strain NBP2, hits give low values 1.01 | locus YDR195W, strain ref2 1.04 | locus YDR297W, strain sur2, hits give low values 1.03 | locus YDR318W, strain mcm21, hits give low values 0.999 | locus YDR334W, strain swr1, hits give low values 1.02 | locus YDR335W, strain msn5, hits give low values 1.02 | locus YDR388W, hits give low values 0.988 | locus YDR392W, strain spt3, hits give low values 0.989 | locus YDR502C, strain sam2, hits give low values 0.989 | locus YEL003W, strain gim4, hits give low values 1.02 | locus YEL037C, strain rad23, hits give low values 1.01 | locus YEL061C, strain CIN8 (second series), hits give low values 1.02 | locus YEL061C, strain CIN8, hits give low values 1.01 | locus YER015W, strain faa2, hits give low values 1.02 | locus YER016W, strain bim1, hits give low values 1.02 | locus YER110C, hits give low values 0.98 | locus YER111C, strain swi4, hits give low values 1.01 | locus YER155C, strain BEM2 (second series), hits give low values 1.02 | locus YER155C, strain BEM2, hits give low values 0.986 | locus YER167W, strain BCK2, hits give low values 1 | locus YFR010W, strain ubp6, hits give low values 1.02 | locus YGL078C, strain dbp3, hits give low values 0.972 | locus YGL086W, strain mad1, hits give low values 0.983 | locus YGL167C, strain pmr1, hits give low values 1.02 | locus YGL173C, strain kem1, hits give low values 1.02 | locus YGL227W, strain vid30, hits give low values 1.03 | locus YGL240W, strain doc1, hits give low values 1.03 | locus YGL248W, strain PDE1, hits give low values 1.03 | locus YGL253W, strain hxk2, hits give low values 1.02 | locus YGR135W, strain pre9, hits give low values 1.02 | locus YGR229C, strain SMI1, hits give low values 1.02 | locus YGR252W, strain gcn5, hits give low values 1.17 | locus YHR013C, strain ard1, hits give low values 1.03 | locus YHR027C, strain rpn1, hits give low values 1.02 | locus YHR030C, strain SLT2, hits give low values 0.987 and 0.98 | locus YHR079C, strain IRE1 (second series), hits give low values 0.983 | locus YHR079C, strain IRE1, hits give low values 0.983 | locus YHR094C, strain hxt1, hits give low values 0.999 | locus YHR129C, strain ARP1, hits give low values 1.01 | locus YHR142W, strain chs7, hits give low values 1.03 | locus YHR200W, strain rpn10, hits give low values 0.976 | locus YIL066C, strain RNR3, hits give low values 1.01 | locus YIL073C, strain SPO22, hits give low values 0.961 | locus YIL125W, strain kgd1, hits give low values 0.994 | locus YIR030C, strain dcg1, hits give low values 0.995 | locus YJL092W, strain hpr5, hits give low values 1.02 | locus YJL095W, strain BCK1 (second series), hits give low values 1.02 | locus YJL095W, strain BCK1, hits give low values 1.05 and 0.988 | locus YJL115W, strain asf1, hits give low values 1.04 | locus YJL129C, strain trk1, hits give low values 1.04 | locus YJL134W, strain LCB3, hits give low values 0.986 | locus YJL154C, strain vps35, hits give low values 1.01 | locus YJL164C, strain tpk1, hits give low values 1 | locus YJL166W, strain qcr8, hits give low values 1.03 | locus YJL168C, strain set2, hits give low values 0.989 | locus YJL187C, strain SWE1 (second series), hits give low values 1.01 | locus YJR043C, strain POL32, hits give low values 1.01 | locus YJR066W, strain TOR1, hits give low values 0.917
